Screening data as filed in PubChem.
Pf apPOL inh: Pf-apPOL DNA polymerase inhibition | Recombinant Pf-apPOL, molecular beacon fluorescence, 1.5 h | inhibition, % at 10 µM | 210,000 tested, 0.25% active | AID 1794808
mHTT-CaM PPI inh: mHTT-calmodulin interaction abrogation | P42858 | AlphaScreen His-mHTT/GST-CaM binding, luminescence | 190,000 tested, 3.6% active | inhibition, % at 15 µM;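 also: 0% = both proteins with DMSO and 100% = one protein alone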
The depositor's hits bear a star; x = no result given; ! = not active in a repeat. In the library only some 3.5% were active in any assay of this set; here they are far more common. Rule as the data show it: active = inhibition above about 50%; inactive = the rest.

SMILES	Pf apPOL inh	mHTT-CaM PPI inh
O=C1CCCC2=C1C(c1cccs1)c1c(nc(SCc3ccccc3F)[nH]c1=O)N2 (configuration not stated)	-5	41
Oc1ccc(O)c(C2=NN3C(C2)c2ccccc2OC3c2cccs2)c1 (configuration not stated)	16	67*
CCCc1c(C)nc2c(C(=O)NCc3ccccc3)c[nH]n2c1=O	-9	21
Cc1ccc(-n2c(O)c(C=C3C=CC=N3)c(=O)[nH]c2=O)cc1	0	12
O=C(Nc1cc(C(F)(F)F)ccc1Cl)c1ccc(Cl)c([N+](=O)[O-])c1	1	5
COc1cc(C(=O)N2C(=S)C(c3ccccc3)=NC23CCCCC3)cc(OC)c1OC	-3	4
COC(=O)C1CN(Cc2ccc(F)cc2)CCS(=O)(=O)N1Cc1ccc(F)cc1 (configuration not stated)	-7	18
COc1ccc(CNC(=O)c2ncn[nH]2)cc1	-6	87*
CC1=C(C(=O)Nc2ccc(C)cn2)C(c2ccccc2)C2=C(CCCC2=O)N1 (configuration not stated)	51*	2
Cc1ccc(N=Cc2cc(Cl)cc([N+](=O)[O-])c2O)cc1	11	6
O=C(CCC1CCCN(C(=O)Nc2cccc(F)c2)C1)N1CCN(c2ccccc2)CC1 (configuration not stated)	-4	50*
COc1ccccc1NC(=O)N1CCC(CNC(=O)c2cc(Cl)ccc2Cl)CC1	-6	-1
COc1ccc(-c2nnc(NC(=O)c3ccc(S(=O)(=O)N4CCCCCC4)cc3)o2)cc1	0	8
O=c1[nH]cc(Cl)cc1[N+](=O)[O-]	-2	x
CC1(C(=O)NCc2ccc(F)cc2)CCCN(C(=O)COc2ccccc2)C1 (configuration not stated)	3	3
O=[N+]([O-])c1ccc(-c2nc(C=Nc3ccc(I)cc3)c(O)o2)cc1	-2	2
CCC(=O)NCc1nc2c(n1C)CN(C(=O)c1ccc(F)c(F)c1)CC2	2	6
COc1cc([N+](=O)[O-])cc2c1NC(c1ccccc1Cl)C1CC=CC21 (configuration not stated)	2	13
CC(=O)C1=C(O)C(=O)N(c2ccccn2)C1c1ccc([N+](=O)[O-])cc1 (configuration not stated)	2	2
O=C(OCc1ccccc1)C1C2C=CC3(CN(c4ccc(Cl)cc4)C(=O)C13)O2 (configuration not stated)	-2	80*
FC(F)(F)c1cccc(N2COc3ccc(Cl)cc3C2)c1	-2	49
COc1ccccc1CC(=O)NCCc1ccccc1	-2	63*
Cc1oc(C2CCN(C(=O)c3ccc(F)cc3F)CC2)nc1C(=O)N(C)C	0	6
CC(=O)Nc1ccc(OCC(O)Cn2c3ccccc3c3ccccc32)cc1 (configuration not stated)	-2	26
O=C(NCc1cccc(Cl)c1)c1cc2n(n1)CCCN(Cc1ccccc1)C2=O	1	-7
SMILES	Pf apPOL inh	mHTT-CaM PPI inh
Cc1cccc(-c2cc3n(n2)CCCN(C(=O)c2ccncc2)C3)c1	-2	11
O=C(c1ccc(C(F)(F)F)cc1)N1CCC(=O)N([C@H](COCc2ccc(C(F)(F)F)cc2)Cc2ccccc2)CC1	-1	99*
O=C1c2ccccc2C(=O)c2c1oc1c3c(ccc21)OCN(Cc1cccnc1)C3	12	94*!
O=S(=O)(c1cccc2cccnc12)N1CCCn2nc(-c3cccs3)cc2C1	-2	8
O=C(Nc1nc(-c2ccccn2)cs1)c1cc2cc([N+](=O)[O-])ccc2s1	-28	23
COc1ccc(NCC(O)Cn2c(C)c(C)c3ccccc32)c(OC)c1 (configuration not stated)	-1	74*
O=C(Nc1nnc2ccccn12)c1cccc(F)c1	-11	56*
COc1ccc(C2CN(C(=O)c3ccccc3)CC2C(=O)NC2CC2)cc1 (configuration not stated)	0	1
Cc1ccc(-c2nn(C)c(=O)c3ccccc23)cc1S(=O)(=O)NCCCO	95*	0
Cc1ccc(C(=O)N2CCC(n3cnnc3-c3ccccc3)C2)s1 (configuration not stated)	0	0
CC(C)(C)n1nc2c(c1NC(=O)c1cccc([N+](=O)[O-])c1)CSC2	6	67*
O=C(NCc1ccc2c(c1)OCO2)c1cnn2c3c(cnc12)CCCCCC3	-2	2
Cc1ccc(S(=O)(=O)N2CCC(Oc3cccc(C(F)(F)F)c3)CC2)cc1	-10	95*
CC(C)(Oc1ccc(Cl)cc1)C(=O)Nc1ccncc1	-2	-3
O=C1c2ccc(Oc3ccc([N+](=O)[O-])cc3[N+](=O)[O-])cc2C(=O)N1c1ccc(O)cc1	-4	27
CN1C(=N)NC(=O)C12COC(c1cccnc1)OC2 (configuration not stated)	5	2
O=C(O)c1cccc(Nc2nc(-c3ccccn3)cs2)c1	-4	96*
